# Laboratory results taken from the supplement of paper PMC11628255, “Interference of metal ions on the bioluminescent signal of firefly, Renilla, and NanoLuc luciferases in high-throughput screening assays” (Frontiers in Chemistry, 2024).
# ± gives the standard deviation of the averaged measurements.
# Tested on: NanoLuc luciferase (NLuc)
# Assay: residual bioluminescent signal relative to negative (DMSO) control; higher = less interference (more residual luciferase signal)
# Procedure: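 Purified luciferase (FLuc 10 nM + 10 uM D-luciferin; NLuc 10 pM + 10 uM furimazine; RLuc 50 pM + 2 uM coelenterazine) in 384-well plates; metal salt pre-incubated with enzyme 10 min at RT, substrate added and luminescence read after 10 min. Signal normalised to plate DMSO negative control (% N_VALUE = x/mean neg *100); triplicate wells at 0.01, 1 and 5 mM salt.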
# [1] = metal salt concentration 0.01 mM, HEPES conditions (100 mM HEPES, 0.1% BSA, pH 7.5)
# [2] = metal salt concentration 0.01 mM, screening conditions (PBS, 0.1% BSA, pH 7.4)
# [3] = metal salt concentration 1 mM, HEPES conditions (100 mM HEPES, 0.1% BSA, pH 7.5)
# [4] = metal salt concentration 1 mM, screening conditions (PBS, 0.1% BSA, pH 7.4)
# [5] = metal salt concentration 5 mM, HEPES conditions (100 mM HEPES, 0.1% BSA, pH 7.5)
# [6] = metal salt concentration 5 mM, screening conditions (PBS, 0.1% BSA, pH 7.4)
SMILES,residual bioluminescent signal [1],residual bioluminescent signal [2],residual bioluminescent signal [3],residual bioluminescent signal [4],residual bioluminescent signal [5],residual bioluminescent signal [6]
[Cl-].[Na+] [sodium chloride],95.5 ± 3.6%,99.4 ± 2.9%,99.8 ± 3.9%,102 ± 4.1%,98.5 ± 2.6%,99.4 ± 4.3%
O.O.O.O.O.O.O.O=S(=O)([O-])[O-].[Mg+2] [magnesium sulfate],91 ± 1.1%,97.44 ± 0.7%,99 ± 1.7%,95.09 ± 0.87%,107 ± 3.1%,95.5 ± 2.1%
[Cl][Fe][Cl] [iron(II) chloride],95.6 ± 6%,99.7 ± 4.5%,2.39 ± 1.2%,10.5 ± 2.6%,0.172 ± 0.13%,0.779 ± 0.37%
[Cl][Pt-2]([Cl])([Cl])[Cl].[K+].[K+] [potassium tetrachloroplatinate(II)],91.45 ± 0.79%,99.8 ± 2.3%,8.06 ± 0.51%,7.81 ± 1.1%,7.52 ± 0.31%,5.07 ± 0.66%
O=S(=O)([O-])[O-].[Fe+2] [iron(II) sulfate],92.06 ± 0.82%,97.1 ± 1.1%,12.2 ± 3.3%,29 ± 1.3%,0.329 ± 0.23%,1.15 ± 0.23%
O=S(=O)([O-])[O-].[Mn+2] [manganese(II) sulfate],93.9 ± 2.1%,96.1 ± 2.1%,95 ± 3%,92.7 ± 1.3%,96 ± 1.4%,73.4 ± 2.1%
[Cl][Fe]([Cl])[Cl] [iron(III) chloride],90.2 ± 4%,93 ± 3%,0.54 ± 0.37%,53.4 ± 2.6%,0.188 ± 0.081%,0.189 ± 0.24%
